From PubChem BioAssay (NCI) come the findings set out here.

SMILES strings stand for the structures. Compounds without any hit were thinned out: in the full panel of roughly 83,000, 20% have a hit.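 The test compound was applied at a single concentration to cells in 96-well plates for 48 hours, and percent growth was recorded.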 A number with no mark means an inactive call. Active and inactive are the calls of the source. How the source made its calls: active means growth percent below 10; inactive means the rest.

In the assay the test system is HL-60(TB) leukemia. As to the kind of experiment: NCI-60 one-dose screen, 48 h (100 = growth as untreated, 0 = no growth, -100 = all killed). The note with it: 10 µM unless noted.
Consider `O=C(CN1N=C(c2ccc(F)cc2)CCC1=O)Nc1nc2ccccc2s1`, for which the growth is 8.9% (active).

In the case of `CCCCCCCCCCCCCCCCCCOCC(COCCOCC[N+]1(CCCCCC(=O)[O-])CCCC1)Oc1ncccn1` (stereo not given), the growth is -32.2% (active).

In the case of `NC(N)=N/N=C(/c1ccccc1)c1ccc(N)cc1`, the growth is 98.1%.

In the case of `C=CCn1c(C)nc2cc(Nc3nc(Cl)nc4ccccc34)ccc21`, the growth is 84.1%.

In the case of `COc1cc(Nc2ncc3c(n2)-c2ccc(Cl)cc2C(c2c(F)cccc2OC)=NC3)ccc1C(=O)O`, the growth is 45.4%.

Consider `CC(=N\N=C(N)N)/C(=N/N=C(N)N)c1ccccc1`, for which the growth was 98.7%.

As to `C[Se]C(=O)CC1=C2C=C(F)C=CC2/C(=C\c2ccc(S(C)=O)cc2)C1C` (stereo not given), the growth is -40% (active).

With `O=C(/C=C/c1ccccn1)c1ccccc1`, the growth was 1.48% (active).

As to `NCCNc1nc2ccccc2c2c(=O)c3cccc(F)c3sc12`, the growth was 53%.

For `COc1ccccc1/C=C1\Oc2cc(OCCN3CCC(Cc4ccccc4)CC3)ccc2C1=O`, the growth is 97.1%.

`N#Cc1c(NC(=O)c2cccs2)[n+]([O-])c2ccc(Cl)cc2[n+]1[O-]`: the growth was 122%.

For the molecule `COc1cc2c3c(c4c5ccccc5[nH]c4c2c(OC)c1OC)C(=O)N(CCN1CCCCC1)C3=O`, the growth is 63%.

Turning to `CN(C)c1ccc(CNC(C(=O)c2ccccc2)c2ccccc2)cc1` (stereo not given), the growth was 97.1%.

For `CC(C)C[C@@H](C(=O)N[C@H](C(=O)OC1CCCC1)c1ccccc1)[C@H](O)C(=O)NO`, the growth is 35.9%.

For the molecule `COc1ccc(-c2ccc3ncc4c(c3c2)n(-c2ccc(N3CCNCC3)c(C(F)(F)F)c2)c(=O)n4C)cn1`, the growth was -65.4% (active).

For the molecule `CC(C)C(C(=O)CCN(C)C)c1ccc(Cl)cc1` (stereo not given), the growth was 81.4%.

As to `Cc1ccc(NC(=O)c2[nH]c(SCCN(C)C)nc2-c2ccc(F)cc2)cc1C#Cc1cnc2cccnn12`, the growth is -54.9% (active).

`C=CC1CN2CCC1CC2C(O)c1ccnc2ccc(OC)cc12` (stereo not given): the growth is 103%.

On to `O=C(O)C(Cc1ccccc1)C(=O)O`, for which the growth is 107%.

As to `CS(=O)(=O)Nc1cc(-c2cc3ncc(C#N)c(Nc4ccc(Oc5ccccc5)c(Cl)c4)c3s2)cnc1Cl`, the growth was 64.6%.

As for `N#Cc1cncc(-c2ccc3ncnc(Nc4cccc(Cl)c4)c3c2)c1`, the growth was 97.2%.

Regarding `COc1cccc(-c2nc3occn3c2-c2ccnc(NCCNS(=O)(=O)c3ccc(C(F)(F)F)cc3)n2)c1`, the growth is 116%.

Take `COc1ccc(C2CC(c3ccc4ccccc4c3)=NN2c2nc(O)c(C3=c4cc(Cl)ccc4=NC3=O)s2)cc1` (stereo not given): the growth was -6.68% (active).

Turning to `N#Cc1c2cccnc2c2nnc3cc(Cl)c(Cl)cc3n12`, the growth is 23.3%.

In the case of `CC(C)(C)OC(=O)c1ccc(NCc2cc(O)ccc2O)cc1`, the growth is -39.3% (active).

As for `CCOC(=O)c1cc(C(=O)c2cc(OC)cc(OC)c2)n2nc(C)ccc12`, the growth is -16.5% (active).

`CCCCc1n(Cc2ccc3ccccc3n2)cc[n+]1Cc1ccc2ccccc2c1`: the growth is -46.1% (active).

As for `N=C(N)N=Nc1ccc(NN=C(N)N)cc1`, the growth was 101%.

For `CCCCCCCCCCCCCCCCCC1=NC(C)(CO)CO1` (stereo not given), the growth is 87.2%.

On to `O=C(CCl)NCCNc1nccc(Nc2ccc(S(=O)(=O)Nc3ccccn3)cc2)n1`, for which the growth is 10.2%.

Regarding `O=C(NO)c1ccc(Cn2c(=O)n(-c3ccccc3F)c(=O)c3ccccc32)cc1`, the growth was -1.46% (active).

Regarding `Nc1ccc2c(c1)Cc1cc(NC(=O)C(F)(F)F)ccc1-2`, the growth was 98.4%.

On to `COc1cc(-c2nc(-c3nc4ccc(Cl)cc4[nH]3)cc3c2[nH]c2ccccc23)cc(OC)c1OC`, for which the growth was 68.7%.

As for `CCN1C(=O)N(CC)C2C1NN=c1s/c(=C\c3cccc(F)c3)c(=O)n12` (stereo not given), the growth was -16.9% (active).

Take `O=C(O)[C@@H](Cc1ccc2ccccc2c1)NC(=O)n1c2ccccc2c2ccccc21`: the growth was 6.8% (active).

Consider `CC1=C([Se]CC(OC(=O)[C@@H](CO)NC(=O)OC(C)(C)C)C(=O)NCCCCCC(=O)OCc2ccccc2)C(=O)c2ccccc2C1=O` (stereo not given in full), for which the growth is -32.9% (active).

As to `CC(C)(C)c1cc(C[P+](c2ccc(Cl)cc2)(c2ccc(Cl)cc2)c2ccc(Cl)cc2)cc(C(C)(C)C)c1O`, the growth was 3.1% (active).

For the molecule `Cc1cc(-c2ccccc2)cc(SC#N)[n+]1[O-]`, the growth is 7.14% (active).

With `CC[C@H](C)[C@H](NC(=O)[C@H](CCCCN)NC(=O)[C@H](CCCCN)NC(=O)[C@@H](NC(=O)[C@@H](NC(=O)[C@@H](N)Cc1cnc[nH]1)[C@@H](C)CC)[C@@H](C)CC)C(=O)N[C@@H](CCCNC(=N)N)C(=O)N[C@H](C(=O)N[C@@H](Cc1c[nH]c2ccccc12)C(=O)N[C@@H](Cc1ccc(O)cc1)C(=O)N[C@@H](CCCNC(=N)N)C(=O)N[C@@H](CCCCN)C(=O)N[C@@H](C)C(=O)N[C@@H](Cc1c[nH]c2ccccc12)C(=O)N[C@@H](Cc1cnc[nH]1)C(=O)N[C@H](C(=O)N[C@@H](CC(C)C)C(=O)NCC(=O)N[C@@H](CCCCN)C(=O)N[C@H](C(N)=O)C(C)C)C(C)C)[C@@H](C)O`, the growth is 89.5%.

Turning to `CCCc1nc2ccccn2c1Nc1ccc(C(=O)NO)cc1`, the growth was 111%.
